# PubChem BioAssay (NCI)
# Compounds without any hit were thinned out: in the full panel of roughly 79,000, 15% have a hit. Unmarked numbers belong to inactive results. The source made the active and inactive calls. Cut-off read from the data, not from the text of the source: active = growth inhibition above about 70%; inactive = the rest.
# How the values were obtained:
# [1] = NCI Yeast Anticancer Drug Screen. Data for the rad52 strain (AID 147);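 note: 0% = growth of vehicle-treated control cultures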; settings: S. cerevisiae rad52 mutant growth inhibition, active compounds read high
# Outline: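 Read-out: growth inhibition versus vehicle-treated controls. Cells were a DNA repair-deficient yeast strain treated with compounds.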
# [2] = NCI Yeast Anticancer Drug Screen. Data for the wt1 strain (AID 149);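 note: 0% = growth of vehicle-treated wt1 cultures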; settings: S. cerevisiae wt1 strain (SPY 50644) growth inhibition, active compounds read high
# Outline: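 The wt1 strain was treated with compounds, and growth was compared with vehicle-treated cultures to give inhibition.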
# [3] = NCI Yeast Anticancer Drug Screen. Data for the rad50EPP+ strain (AID 151);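 note: 0% = growth of vehicle-treated control cultures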; settings: S. cerevisiae rad50 mutant strain, active compounds read high
# Outline: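 Growth inhibition read against vehicle controls in rad50EPP+ yeast, a strain altered in DNA damage repair, after compound exposure.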
# [4] = NCI Yeast Anticancer Drug Screen. Data for the mgt1 strain (AID 153); settings: S. cerevisiae mgt1 mutant growth inhibition, active compounds read high
# Outline: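 mgt1 yeast grown with test compound; read-out is growth inhibition versus vehicle-treated cultures.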
# [5] = NCI Yeast Anticancer Drug Screen. Data for the rad50 strain (AID 155);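 note: 0% = growth of vehicle-only cultures of the same strain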; settings: S. cerevisiae rad50 strain growth inhibition, active compounds read high
# Outline: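 Cells are treated with compound, grown, and their growth is then scored against vehicle-only cultures of the same repair-deficient yeast strain.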
# [6] = NCI Yeast Anticancer Drug Screen. Data for the mec2-1 strain (AID 157); settings: S. cerevisiae mec2-1 strain, active compounds read high
# Outline: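 Yeast mec2-1 mutant treated with compound. Readout: growth inhibition vs vehicle controls.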
# [7] = NCI Yeast Anticancer Drug Screen. Data for the rad14 strain (AID 159);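 note: 0% = growth of vehicle-treated control cultures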; settings: S. cerevisiae rad14 strain growth inhibition, active compounds read high
# Outline: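 Readout: yeast growth inhibition, referenced to vehicle-only cultures. Strain bears a defined alteration in DNA damage repair.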
# [8] = NCI Yeast Anticancer Drug Screen. Data for the sgs1 mgt1 strain (AID 161);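 note: 0% = growth of cultures given vehicle only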; settings: S. cerevisiae sgs1 mgt1 strain, active compounds read high
# Outline: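 Test agents were incubated with a DNA-repair-mutant yeast strain. Growth was then read and compared against vehicle-treated controls.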
# [9] = NCI Yeast Anticancer Drug Screen. Data for the CLN2oe strain (AID 163);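 note: 0% = growth of vehicle-only control cultures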; settings: S. cerevisiae CLN2oe strain, active compounds read high
# Outline: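 Read-out: yeast growth inhibition, expressed relative to vehicle-only controls. The strain bears an engineered cell-cycle alteration.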
# [10] = NCI Yeast Anticancer Drug Screen. Data for the cln2 rad14 strain (AID 165);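 note: 0% = growth equal to vehicle treated cultures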; settings: S. cerevisiae cln2 rad14 strain, active compounds read high
# Outline: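 cln2 rad14 yeast strain; compound exposure; growth inhibition read vs vehicle controls.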
# [11] = NCI Yeast Anticancer Drug Screen. Data for the bub3 strain (AID 167); settings: S. cerevisiae bub3 mutant strain, active compounds read high
# Outline: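 Part of a panel of yeast mutants defective in DNA damage repair or cell cycle regulation. Each strain is grown with compound, and inhibition is calculated relative to solvent-treated cultures.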
# [12] = NCI Yeast Anticancer Drug Screen. Data for the wt2 strain (AID 169);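 note: 0% = growth of vehicle-treated yeast cultures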; settings: S. cerevisiae wt2 strain growth inhibition, active compounds read high
# Outline: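 Read-out: growth inhibition versus vehicle-treated control cultures after compound exposure of the yeast strain.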
# [13] = NCI Yeast Anticancer Drug Screen. Data for the mlh1 strain (AID 171);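 note: 0% = growth of vehicle-treated control cultures of the same strain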; settings: S. cerevisiae mlh1 strain growth inhibition, active compounds read high
# Outline: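 Read-out: growth inhibition versus vehicle controls. Strain: engineered yeast with a defined DNA repair or cell cycle defect, compound-treated.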
# [14] = NCI Yeast Anticancer Drug Screen. Data for the sgs1 strain (AID 173);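 note: 0% = growth of vehicle-only control cultures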; settings: S. cerevisiae sgs1 mutant, active compounds read high
# Outline: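 Read-out: yeast growth inhibition relative to vehicle controls, following compound exposure of a strain with a defined DNA repair/cell cycle alteration.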
# [15] = NCI Yeast Anticancer Drug Screen. Data for the mlh1 rad18 strain (AID 175); settings: S. cerevisiae mlh1 rad18 strain growth inhibition, active compounds read high
# Outline: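 Yeast w/ defined DNA-repair lesions; compound exposure; growth vs vehicle controls → % inhibition.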
# [16] = NCI Yeast Anticancer Drug Screen. Data for the rad18 strain (AID 177); settings: S. cerevisiae rad18 mutant growth inhibition, active compounds read high
# Outline: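 Readout: growth inhibition vs vehicle controls. Cells: genetically altered yeast strain, DNA repair defect.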
# [17] = at 5.0 µM (retest, dose inferred, filed as 0.5)
# [18] = at 50.0 µM (retest, dose inferred, filed as 5.0)
structure (smiles),measurement,setting,value
COC(=O)c1ccc([N+](=O)[O-])c(O)c1,growth inhibition,[1]; at 1.2 µM,-5%
same,growth inhibition,[1]; at 3.7 µM,-3%
same,growth inhibition,[1]; at 11.0 µM,17%
same,growth inhibition,[1]; at 33.0 µM,49%
same,growth inhibition,[1]; at 100.0 µM,98% (active)
same,growth inhibition,[2]; at 1.2 µM,-12%
same,growth inhibition,[2]; at 3.7 µM,-10%
same,growth inhibition,[2]; at 11.0 µM,3%
same,growth inhibition,[2]; at 33.0 µM,28%
same,growth inhibition,[2]; at 100.0 µM,98% (active)
same,growth inhibition,[3]; at 1.2 µM,-3%
same,growth inhibition,[3]; at 3.7 µM,-25%
same,growth inhibition,[3]; at 11.0 µM,3%
same,growth inhibition,[3]; at 33.0 µM,76% (active)
same,growth inhibition,[3]; at 100.0 µM,99% (active)
same,growth inhibition,[4]; at 1.2 µM,-15%
same,growth inhibition,[4]; at 3.7 µM,-13%
same,growth inhibition,[4]; at 11.0 µM,-4%
same,growth inhibition,[4]; at 33.0 µM,44%
same,growth inhibition,[4]; at 100.0 µM,98% (active)
same,growth inhibition,[5]; at 1.2 µM,-5%
same,growth inhibition,[5]; at 3.7 µM,-28%
same,growth inhibition,[5]; [17],2%
same,growth inhibition,[5]; at 11.0 µM,-17%
same,growth inhibition,[5]; at 33.0 µM,37%
same,growth inhibition,[5]; [18],65%
same,growth inhibition,[5]; at 50.0 µM,77.5% (active)
same,growth inhibition,[5]; at 100.0 µM,97% (active)
same,growth inhibition,[6]; at 1.2 µM,-26%
same,growth inhibition,[6]; at 3.7 µM,-23%
same,growth inhibition,[6]; [17],-7%
same,growth inhibition,[6]; at 11.0 µM,-4%
same,growth inhibition,[6]; at 33.0 µM,35%
same,growth inhibition,[6]; [18],75% (active)
same,growth inhibition,[6]; at 50.0 µM,85% (active)
same,growth inhibition,[6]; at 100.0 µM,99% (active)
same,growth inhibition,[7]; at 1.2 µM,-16%
same,growth inhibition,[7]; at 3.7 µM,-13%
same,growth inhibition,[7]; at 11.0 µM,-7%
same,growth inhibition,[7]; at 33.0 µM,27%
same,growth inhibition,[7]; at 100.0 µM,98% (active)
same,growth inhibition,[8]; [17],5%
same,growth inhibition,[8]; [18],4%
same,growth inhibition,[8]; at 50.0 µM,89.7% (active)
same,growth inhibition,[9]; at 1.2 µM,-6%
same,growth inhibition,[9]; at 3.7 µM,1%
same,growth inhibition,[9]; at 11.0 µM,1%
same,growth inhibition,[9]; at 33.0 µM,35%
same,growth inhibition,[9]; at 100.0 µM,98% (active)
same,growth inhibition,[10]; [17],-2%
same,growth inhibition,[10]; [18],65%
same,growth inhibition,[10]; at 50.0 µM,58.3%
same,growth inhibition,[11]; at 1.2 µM,-22%
same,growth inhibition,[11]; at 3.7 µM,-31%
same,growth inhibition,[11]; [17],-7%
same,growth inhibition,[11]; at 11.0 µM,-20%
same,growth inhibition,[11]; at 33.0 µM,6%
same,growth inhibition,[11]; [18],56%
same,growth inhibition,[11]; at 50.0 µM,78.9% (active)
same,growth inhibition,[11]; at 100.0 µM,99% (active)
same,growth inhibition,[12]; at 1.2 µM,3%
same,growth inhibition,[12]; at 3.7 µM,7%
same,growth inhibition,[12]; at 11.0 µM,4%
same,growth inhibition,[12]; at 33.0 µM,63%
same,growth inhibition,[12]; at 100.0 µM,99% (active)
same,growth inhibition,[13]; at 1.2 µM,-4%
same,growth inhibition,[13]; at 3.7 µM,-1%
same,growth inhibition,[13]; at 11.0 µM,7%
same,growth inhibition,[13]; at 33.0 µM,67%
same,growth inhibition,[13]; at 100.0 µM,99% (active)
same,growth inhibition,[14]; at 1.2 µM,22%
same,growth inhibition,[14]; at 3.7 µM,32%
same,growth inhibition,[14]; at 11.0 µM,21%
same,growth inhibition,[14]; at 33.0 µM,81% (active)
same,growth inhibition,[14]; at 100.0 µM,98% (active)
same,growth inhibition,[15]; [17],-28%
same,growth inhibition,[15]; [18],88% (active)
same,growth inhibition,[15]; at 50.0 µM,72.9% (active)
same,growth inhibition,[16]; at 1.2 µM,-9%
same,growth inhibition,[16]; at 3.7 µM,-2%
same,growth inhibition,[16]; at 11.0 µM,8%
same,growth inhibition,[16]; at 33.0 µM,52%
same,growth inhibition,[16]; at 100.0 µM,98% (active)
